RORg inh: qHTS for inhibitors of ROR gamma transcriptional activity; Nuclear receptor ROR-gamma (Mus musculus), P51450; Drosophila S2 Gal4-RORgamma UAS-luciferase reporter, 20 h; Potency, µM (top dose mostly 53.6 µM), without a hit: at the highest dose activity change, negative = inhibition, most hits filed as inhibitors; actives 5.4% (n = 310,000); AID 2551, 2010; also: potency is read from the fitted curve at half-maximal effect; nearly all actives have a fitted effect of over 60% in size
Target sequence (P51450 whole entry, looked up, the tested form may be a part): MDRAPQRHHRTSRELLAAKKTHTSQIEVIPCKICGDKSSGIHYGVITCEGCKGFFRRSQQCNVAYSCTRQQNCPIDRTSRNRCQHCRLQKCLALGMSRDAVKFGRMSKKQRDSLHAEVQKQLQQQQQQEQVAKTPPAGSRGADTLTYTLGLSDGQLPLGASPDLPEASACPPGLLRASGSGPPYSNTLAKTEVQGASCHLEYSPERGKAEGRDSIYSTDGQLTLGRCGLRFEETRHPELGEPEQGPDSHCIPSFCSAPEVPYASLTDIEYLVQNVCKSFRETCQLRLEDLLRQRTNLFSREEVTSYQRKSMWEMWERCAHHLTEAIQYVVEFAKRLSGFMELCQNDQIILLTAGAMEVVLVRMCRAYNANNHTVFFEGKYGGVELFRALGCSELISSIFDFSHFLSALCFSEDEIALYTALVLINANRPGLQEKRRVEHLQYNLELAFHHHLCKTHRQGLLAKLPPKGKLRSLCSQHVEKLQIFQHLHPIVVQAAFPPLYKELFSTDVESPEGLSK
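Stably transfected Drosophila Schneider cells are the test system, with ROR gamma fused to Gal4 and luciferase under UAS control; luminescence is read after 20 hr of 700 uM copper sulfate induction at ambient temperature.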
ELG1 repair inh: qHTS screen for small molecules that inhibit ELG1-dependent DNA repair in human embryonic kidney (HEK293T) cells expressing luciferase-tagged ELG1. actives 2.3% (n = 330,000). HEK293T ELG1-luciferase reporter, luminescence, 16 h; DNA damage induced by 5-fluorouridine. Potency, µM (series often up to 46.1 µM), without a hit: top-dose activity change, negative = inhibition, actives largely listed as inhibitors. AID 504467, 2011; also: potency is read from the fitted curve at half-maximal effect; nearly all actives have a fitted effect of over 55% in size
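Quantitative HTS, concentration-response format. 2,000 cells/well co-treated with 5-fluorouridine and compound, 16 hr in 5% CO2 at 37 °C; ONE-Glo luminescence read after 30 min.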
TSHR antag: Antagonists of the Thyroid Stimulating Hormone Receptor: HTS campaign; activity change, negative = inhibition, % at 11.5 µM; actives 0.2% (n = 330,000); TSHR-expressing cells, TSH-stimulated cAMP HTRF, 2 h; active compounds read low; Thyrotropin receptor (Homo sapiens), P16473; AID 504810, 2011;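 active = activity change below a set negative limit, meaning inhibition stronger than a set level, cut at about -70% in these data; inconclusive = activity change between two set negative limits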
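Read-out is FRET at 665 nm (cryptate excitation 337 nm) from a cryptate-tagged anti-cAMP antibody, competed by cell cAMP against cAMP-d2. Compounds are tested on freshly harvested TSHR cells challenged with 4nM TSH (EC80) for 2 hours at 37 deg C.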
Gal4-VP16 FLuc: VP16 counterscreen qHTS for inhibitors of ROR gamma transcriptional activity. Drosophila S2 Gal4-VP16 UAS-luciferase, luminescence, 20 h. Potency, µM (doses to about 53.6 µM), for inactives: at the top dose activity, negative = inhibition, usual class: inhibitors. actives 3.5% (n = 310,000). AID 2546, 2010;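 also: Gal4-VP16 expression switched on by copper sulfate through the metallothionein promoter; potency is read from the fitted curve at half-maximal effect; nearly all actives have a fitted effect of over 50% in size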
FBPA coupling cs: qHTS Assay for Inhibitors of Fructose-1,6-bisphosphate Aldolase from Giardia Lamblia: Coupling assay counterscreen; coupling enzyme system counterscreen, AmpLite Red fluorescence; activity change, negative = inhibition, % at 58.2 µM, hits read low; actives 0.67% (n = 290,000); AID 2472, 2010; in the data active = activity change below about -30%
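Final compound at 57.5 uM, incubated 10 min at RT with coupling enzyme reagent (glyceraldehyde-3-phosphate), then 20 min with substrate and AmpLite Red detection. Fluorescence read at 525/598 nm; tests interference with the coupling assay, not aldolase inhibition.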
* = called active by the depositor; ? = inconclusive; . = no result given; ! = not active in a repeat; [ ] = dose if it differs, or a comment. Only some compounds are listed: those with a hit (about 8% of all), similar ones and a draw of the others. Unless noted, calls follow the shape of the dose curve; as a rule, active = well fitted curve in the direction sought with a large enough effect; inconclusive = small, poorly fitted or top-dose-only effect, or another doubt; inactive = no such curve, though single readings can be large; an effect the other way counts as inactive or inconclusive. % is scaled to controls: 0 for no effect and ±100 for the full control effect.

SMILES	RORg inh	ELG1 repair inh	TSHR antag	Gal4-VP16 FLuc	FBPA coupling cs
COc1ccc(OC)c(-n2c(-c3ccccc3)n[nH]c2=S)c1	10µM*	-1.3%	-2.1	?	2.1
CCCOc1ccc(C(=O)NC(=S)Nc2nc3ccccc3s2)cc1	0.794µM*	?	5.2	?	4.0
COc1ccc(C(=S)NC2CCCCC2)cc1	-29.9%	?	-1.6	7.6%	-0.3
c1ccc(-c2csc3ncnc(NCCN4CCOCC4)c23)cc1	-24.2%	16.4µM*	-8.8	?	2.3
O=C(CCC(=O)Nc1cc(C(F)(F)F)ccc1Cl)N/N=C\c1cc([N+](=O)[O-])ccc1O	2.51µM*	?	-11.3	8.91µM*	-2.3
CCc1cc2c(=O)n(-c3ccccc3)c(=S)[nH]c2s1	2.51µM*	4.6%	-2.1	4.47µM*	0.2
Cc1ccc(/C=N/n2c(C3CCCCC3)n[nH]c2=S)s1	3.16µM*	21.2%	7.1	3.16µM*	2.0
COc1ccc(CN(C)C(C)C(=O)N(C)CC(=O)Nc2ccc(C)cc2)cc1F (stereo not drawn)	.	?	31.2	.	.
COC(=O)N1[C@H](C)C=C[C@]1(Cc1ccccc1)C(=O)NCc1ccc(C)o1	10.1%	.	.	-22.6%	-3.1
CC(=O)c1cccc(NC(=S)N2CCN(c3ccccn3)CC2)c1	-1.4%	?	-1.6	3.0%	2.1
CCOc1ccc2nc(Cl)c(CN(C(=O)c3cnccn3)C3CCCC3)cc2c1	0.3%	14.6µM*	-4.7	-10.9%	-7.0
O=C(CN1CCNCC1)NC1CCCCC1	10.0%	.	.	-6.5%	.
CCCCNC(=O)c1ccccc1SCc1c(C)noc1C	?	-2.9%	0.9	?	0.1
O=C(NCc1cccnc1)NC1(C(F)(F)F)Oc2ccccc2O1	10µM*	-7.6%	5.7	?	-0.7
CCOC(=O)c1[nH]c(C)c(C(=O)N2CCN(c3ccc(OC)cc3)CC2)c1C	19.0%	-4.1%	-2.5	-0.7%	4.0
Cc1nn(CCCC(=O)NCc2ccco2)c(=O)c2nn(-c3ccccc3)c(C)c12	4.3%	-1.4%	-4.6	-0.8%	.
S=C(Nc1ccc(Nc2ccccc2)cc1)NC1CCCCCC1	1.26µM*	?	-6.2	?	-0.3
C=CCN(CC=C)C(=S)NC(=O)/C=C/c1ccc(OC)cc1	-21.0%	12.8%	1.2	-13.2%	5.9
CC(=O)Oc1ccc(N2C(=O)C3C4C=CC(CO)(O4)C3C2=O)cc1 (stereo not drawn)	5.01µM*	19.2%	11.6	?	-2.1
CCCCCCN(C(=O)CCCCCN1C(=O)NC(C2CC2)C(C(=O)OCc2ccccc2)=C1C)C(C(=O)NCCCC)c1ccc(OCC(=O)OC)c(C(=O)OC)c1 (stereo not drawn)	8.6%	.	.	-6.0%	-1.0
CN(C)CCCN(C(=O)c1ccc(Br)s1)c1nc2cc3c(cc2s1)OCCO3	.	21.0%	-13.3	.	.
COCCNC(=S)Nc1ccc2nc(N3CCOCC3)cc(C)c2c1	?	1.7%	-4.8	1.8%	0.7
CC(C)(C)CN1CCNC(=O)C1CC(=O)N1CCN(c2ccccc2)CC1 (stereo not drawn)	24.9%	-5.5%	-4.5	-5.5%	-37.8*
CN1C(=O)CC(NNC(=O)c2ccccc2)C1=O (stereo not drawn)	-1.3%	-0.5%	9.9	-3.5%	-3.1
NC(=O)C1CCN(C(=O)C2CC(=O)N(c3ccc(F)cc3)C2)CC1 (stereo not drawn)	-34.0%	20.6%	4.4	3.5%	.
SMILES	RORg inh	ELG1 repair inh	TSHR antag	Gal4-VP16 FLuc	FBPA coupling cs
c1cncc(-c2nc(NCc3ccc4c(c3)OCO4)c3ccccc3n2)c1	-2.3%	20.6µM*	-2.8	-3.4%	-0.7
COc1ccc(NC(=O)N2CCCC3(CCN(C(=O)c4cccn4C)CC3)C2)cc1	-24.9%	.	.	-4.6%	1.6
Nn1cnnc1N/N=C/c1cc(Br)cc(Br)c1O	10µM*	-19.2%	20.8	12.6µM*	-12.7
CC[C@H](C)[C@H](NC(=O)CNC(=O)[C@H](C)NC(=O)[C@H](C)N)C(=O)NCC(=O)N[C@H](C(=O)N[C@@H](CC(C)C)C(=O)N[C@H](C(=O)N[C@H](C(=O)O)C(C)C)[C@@H](C)O)[C@@H](C)CC	11.6%	.	.	3.2%	0.1
OCC[C@H]1C[C@@H](O)[C@H](O)[C@]2(Cc3ccccc3CO2)O1	.	-1.2%	2.9	.	.
Cc1nn(C)c(C(=O)NNC(=S)Nc2ccc(Cl)cc2)c1[N+](=O)[O-]	3.98µM*	-0.9%	8.7	?	6.9
Cc1cccc(C)c1N=C1C(=O)Nc2ccccc21	?	?	-2.4	17.8µM*	-3.4
CSc1nc(Sc2ccccc2)c2ccccc2n1	-30.1%	0.0%	-8.8	0.5%[0.365 µM]	0.0
O=C(NNc1cccc(Cl)n1)c1c(Cl)cccc1Cl	-16.8%	12.9%	10.0	-6.0%	-2.2
O=C(CN1CCN(S(=O)(=O)c2ccccc2F)CC1)N1CCc2ccccc2C1	.	-0.9%	-9.1	.	.
C#CCN1Cc2ccccc2Oc2cc(Br)ccc2S1(=O)=O	.	-5.5%	-21.5	.	.
COC(=O)c1ccccc1NC1=C/C(=N\S(=O)(=O)c2cccs2)c2ccccc2C1=O	27.0%	5.17µM*	18.5	?	4.4
COc1cccc(/C=N/NC(=O)CSc2cccc3cccnc23)c1	8.91µM*	-6.0%	-3.6	?	-23.2
CCN(CC(=O)Nc1cccc(S(=O)(=O)N(C)c2ccccc2)c1)Cc1cccs1	.	?	-7.9	.	.
CCN(CC)S(=O)(=O)c1ccc(C)c(NC(=S)N2CCN(c3ccccn3)CC2)c1	13.6%	16.4µM*	-5.7	9.0%	4.1
O=C(Nc1nccs1)c1ncc(Cl)c(Cl)c1Cl	7.94µM*	?	-1.0	3.98µM*	-0.5
O=c1[nH]c2ccc(Cl)cc2c(-c2ccccc2)c1SC(=S)N1CCCCC1	5.62µM*	-7.5%	9.7	7.08µM*	-1.6

Screens (PubChem BioAssay)
